{"source": "the supplement of paper PMC8728848", "binders": {"B1": {"name": "Gal 7 (Homo sapiens) (protein)", "chain": "MSNVPHKSSLPEGIRPGTVLRIRGLVPPNASRFHVNLLCGEEGGSDAALHFNPRLDTSEVVFNSKEGGSWGREESGPGVPFGRGQPFEVLIIASDDGFKAVVGDAQYHHFRHRLPLARVRLVEVGGDVQLDSVRIF"}}, "assay_in_all_cases": "glycan array binding signal (z-score within array); higher = stronger binding", "conditions_in_all_cases": "glycan notation: IUPAC condensed, linker removed; mutation: R74S", "key": {"[1]": {"biological_target": "Gal(b1-4)GlcNAc(b1-3)Gal(b1-4)GlcNAc(b1-3)Gal(b1-4)GlcNAc(b1-3)Gal(b1-4)GlcNAc(b1-2)Man(a1-3)[Gal(b1-4)GlcNAc(b1-3)Gal(b1-4)GlcNAc(b1-3)Gal(b1-4)GlcNAc(b1-3)Gal(b1-4)GlcNAc(b1-2)Man(a1-6)]Man(b1-4)GlcNAc(b1-4)[Fuc(a1-6)]GlcNAc", "procedure,_shortened": "(§1)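 Glycan array data were curated from 3228 arrays in the Consortium for Functional Glycomics database and kept only where the protein sequence was available. Glycan names were converted to IUPAC-condensed notation, and columns mapping to the same glycan were averaged. The binding signal is a within-array Z-score, averaged across arrays of the same protein sequence at different concentrations or buffers and across linkers. Negative Z-scores can be read as non-binding.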"}, "[2]": {"biological_target": "Gal(b1-4)GlcNAc(b1-3)Gal(b1-4)GlcNAc(b1-3)Gal(b1-4)GlcNAc(b1-3)Gal(b1-4)GlcNAc(b1-2)[Gal(b1-4)GlcNAc(b1-3)Gal(b1-4)GlcNAc(b1-3)Gal(b1-4)GlcNAc(b1-3)Gal(b1-4)GlcNAc(b1-6)]Man(a1-6)[Gal(b1-4)GlcNAc(b1-3)Gal(b1-4)GlcNAc(b1-3)Gal(b1-4)GlcNAc(b1-3)Gal(b1-4)GlcNAc(b1-2)Man(a1-3)]Man(b1-4)GlcNAc(b1-4)[Fuc(a1-6)]GlcNAc", "procedure,_shortened": "as §1"}, "[3]": {"biological_target": "Gal(b1-4)GlcNAc(b1-3)Gal(b1-4)GlcNAc(b1-3)Gal(b1-4)GlcNAc(b1-3)Gal(b1-4)GlcNAc(b1-3)Gal(b1-4)GlcNAc(b1-2)Man(a1-3)[Gal(b1-4)GlcNAc(b1-3)Gal(b1-4)GlcNAc(b1-3)Gal(b1-4)GlcNAc(b1-3)Gal(b1-4)GlcNAc(b1-3)Gal(b1-4)GlcNAc(b1-2)Man(a1-6)]Man(b1-4)GlcNAc(b1-4)GlcNAc", "procedure,_shortened": "as §1"}, "[4]": {"biological_target": "Gal(b1-4)GlcNAc(b1-3)Gal(b1-4)GlcNAc(b1-3)Gal(b1-4)GlcNAc(b1-3)Gal(b1-4)GlcNAc(b1-3)Gal(b1-4)GlcNAc(b1-2)Man(a1-3)[Gal(b1-4)GlcNAc(b1-3)Gal(b1-4)GlcNAc(b1-3)Gal(b1-4)GlcNAc(b1-3)Gal(b1-4)GlcNAc(b1-3)Gal(b1-4)GlcNAc(b1-2)Man(a1-6)]Man(b1-4)GlcNAc(b1-4)[Fuc(a1-6)]GlcNAc", "procedure,_shortened": "as §1"}, "[5]": {"biological_target": "Gal(b1-4)GlcNAc(b1-3)Gal(b1-4)GlcNAc(b1-3)Gal(b1-4)GlcNAc(b1-3)Gal(b1-4)GlcNAc(b1-3)Gal(b1-4)GlcNAc(b1-2)[Gal(b1-4)GlcNAc(b1-3)Gal(b1-4)GlcNAc(b1-3)Gal(b1-4)GlcNAc(b1-3)Gal(b1-4)GlcNAc(b1-3)Gal(b1-4)GlcNAc(b1-6)]Man(a1-6)[Gal(b1-4)GlcNAc(b1-3)Gal(b1-4)GlcNAc(b1-3)Gal(b1-4)GlcNAc(b1-3)Gal(b1-4)GlcNAc(b1-3)Gal(b1-4)GlcNAc(b1-2)Man(a1-3)]Man(b1-4)GlcNAc(b1-4)[Fuc(a1-6)]GlcNAc", "procedure,_shortened": "as §1"}, "[6]": {"biological_target": "GalNAc(b1-3)Gal(a1-4)Gal(b1-4)GlcNAc(b1-3)Gal(b1-4)Glc", "procedure,_shortened": "as §1"}, "[7]": {"biological_target": "GalNAc(b1-3)Gal(a1-6)Gal(b1-4)Glc", "procedure,_shortened": "as §1"}, "[8]": {"biological_target": "GalNAc(b1-4)GlcNAc(b1-3)GalNAc(b1-4)GlcNAc", "procedure,_shortened": "as §1"}, "GlcNAc(b1-3)Fuc": {"biological_target": "GlcNAc(b1-3)Fuc", "procedure,_shortened": "as §1"}, "[9]": {"biological_target": "GlcNAc(b1-3)Gal(b1-4)GlcNAc(b1-3)Gal(b1-4)GlcNAc(b1-3)Gal(b1-4)GlcNAc(b1-2)Man(a1-3)[GlcNAc(b1-3)Gal(b1-4)GlcNAc(b1-3)Gal(b1-4)GlcNAc(b1-3)Gal(b1-4)GlcNAc(b1-2)Man(a1-6)]Man(b1-4)GlcNAc(b1-4)[Fuc(a1-6)]GlcNAc", "procedure,_shortened": "as §1"}, "[10]": {"biological_target": "GlcNAc(b1-3)Gal(b1-4)GlcNAc(b1-3)Gal(b1-4)GlcNAc(b1-3)Gal(b1-4)GlcNAc(b1-3)Gal(b1-4)GlcNAc(b1-2)Man(a1-3)[GlcNAc(b1-3)Gal(b1-4)GlcNAc(b1-3)Gal(b1-4)GlcNAc(b1-3)Gal(b1-4)GlcNAc(b1-3)Gal(b1-4)GlcNAc(b1-2)Man(a1-6)]Man(b1-4)GlcNAc(b1-4)[Fuc(a1-6)]GlcNAc", "procedure,_shortened": "as §1"}, "[11]": {"biological_target": "GlcNAc(b1-3)[GlcNAc(b1-6)]Gal(b1-4)GlcNAc", "procedure,_shortened": "as §1"}, "GlcNAc(b1-4)GlcNAc": {"biological_target": "GlcNAc(b1-4)GlcNAc", "procedure,_shortened": "as §1"}, "[12]": {"biological_target": "GlcNAc(b1-4)GlcNAc(b1-4)GlcNAc(b1-4)GlcNAc(b1-4)GlcNAc", "procedure,_shortened": "as §1"}, "[13]": {"biological_target": "Man(a1-2)Man(a1-6)[Man(a1-3)]Man(a1-6)[Man(a1-2)Man(a1-2)Man(a1-3)]Man", "procedure,_shortened": "as §1"}, "[14]": {"biological_target": "Neu5Ac(a2-3)Gal(b1-3)GalNAc(b1-4)[Neu5Ac(a2-3)]Gal(b1-4)Glc", "procedure,_shortened": "as §1"}, "[15]": {"biological_target": "Neu5Ac(a2-3)Gal(b1-3)GlcNAc(b1-3)GalNAc", "procedure,_shortened": "as §1"}, "[16]": {"biological_target": "Neu5Ac(a2-3)Gal(b1-3)[GlcNAc(b1-6)]GalNAc", "procedure,_shortened": "as §1"}, "[17]": {"biological_target": "Neu5Ac(a2-3)Gal(b1-4)GlcNAc", "procedure,_shortened": "as §1"}, "[18]": {"biological_target": "Neu5Ac(a2-3)Gal(b1-4)GlcNAc(b1-2)Man", "procedure,_shortened": "as §1"}, "[19]": {"biological_target": "Neu5Ac(a2-3)Gal(b1-4)GlcNAc(b1-2)Man(a1-3)[GlcNAc(b1-4)][Neu5Ac(a2-3)Gal(b1-4)GlcNAc(b1-2)Man(a1-6)]Man(b1-4)GlcNAc(b1-4)GlcNAc", "procedure,_shortened": "as §1"}, "[20]": {"biological_target": "Neu5Ac(a2-6)Gal(b1-4)GlcNAc(b1-2)Man(a1-3)[Man(a1-6)]Man(b1-4)GlcNAc(b1-4)GlcNAc", "procedure,_shortened": "as §1"}, "[21]": {"biological_target": "Neu5Ac(a2-6)Gal(b1-4)GlcNAc(b1-2)[Neu5Ac(a2-6)Gal(b1-4)GlcNAc(b1-4)]Man(a1-3)[GlcNAc(b1-4)][Neu5Ac(a2-6)Gal(b1-4)GlcNAc(b1-2)[Neu5Ac(a2-6)Gal(b1-4)GlcNAc(b1-6)]Man(a1-6)]Man(b1-4)GlcNAc(b1-4)GlcNAc", "procedure,_shortened": "as §1"}, "[22]": {"biological_target": "Neu5Gc(a2-3)Gal(b1-4)GlcNAc(b1-3)Gal(b1-4)GlcNAc(b1-2)Man(a1-3)[Neu5Gc(a2-3)Gal(b1-4)GlcNAc(b1-3)Gal(b1-4)GlcNAc(b1-2)Man(a1-6)]Man(b1-4)GlcNAc(b1-4)GlcNAc", "procedure,_shortened": "as §1"}, "[23]": {"biological_target": "Neu5Gc(a2-3)Gal(b1-4)[Fuc(a1-3)]GlcNAc", "procedure,_shortened": "as §1"}}, "note": "About 410 targets per protein were measured; listed, in parts, are those with the strongest signals and a random draw of the rest.", "data": [{"binder": "B1", "values": [{"measurement": "glycan array binding signal (z-score)", "setting": "[1]", "result": 4.17}, {"measurement": "glycan array binding signal (z-score)", "setting": "[2]", "result": 4.03}, {"measurement": "glycan array binding signal (z-score)", "setting": "[3]", "result": 7.44}, {"measurement": "glycan array binding signal (z-score)", "setting": "[4]", "result": 4.13}, {"measurement": "glycan array binding signal (z-score)", "setting": "[5]", "result": 4.35}, {"measurement": "glycan array binding signal (z-score)", "setting": "[6]", "result": -0.451}, {"measurement": "glycan array binding signal (z-score)", "setting": "[7]", "result": -0.396}, {"measurement": "glycan array binding signal (z-score)", "setting": "[8]", "result": 0.573}, {"measurement": "glycan array binding signal (z-score)", "setting": "GlcNAc(b1-3)Fuc", "result": 0.85}, {"measurement": "glycan array binding signal (z-score)", "setting": "[9]", "result": 4.14}, {"measurement": "glycan array binding signal (z-score)", "setting": "[10]", "result": 2.87}, {"measurement": "glycan array binding signal (z-score)", "setting": "[11]", "result": -0.632}, {"measurement": "glycan array binding signal (z-score)", "setting": "GlcNAc(b1-4)GlcNAc", "result": -0.382}, {"measurement": "glycan array binding signal (z-score)", "setting": "[12]", "result": -0.329}, {"measurement": "glycan array binding signal (z-score)", "setting": "[13]", "result": -0.26}, {"measurement": "glycan array binding signal (z-score)", "setting": "[14]", "result": -0.265}, {"measurement": "glycan array binding signal (z-score)", "setting": "[15]", "result": -0.585}, {"measurement": "glycan array binding signal (z-score)", "setting": "[16]", "result": -0.436}, {"measurement": "glycan array binding signal (z-score)", "setting": "[17]", "result": -0.58}, {"measurement": "glycan array binding signal (z-score)", "setting": "[18]", "result": 0.603}, {"measurement": "glycan array binding signal (z-score)", "setting": "[19]", "result": -0.325}, {"measurement": "glycan array binding signal (z-score)", "setting": "[20]", "result": -0.264}, {"measurement": "glycan array binding signal (z-score)", "setting": "[21]", "result": -0.265}, {"measurement": "glycan array binding signal (z-score)", "setting": "[22]", "result": 1.39}, {"measurement": "glycan array binding signal (z-score)", "setting": "[23]", "result": -0.084}]}]}
